Results filed as inconclusive are left out. The source made the active and inactive calls. Calls come from the whole dose curve; as a rule, active = well fitted inhibition curve with a large enough effect; inconclusive = small, poorly fitted or top-dose-only effect; inactive = flat fitted curve, though single readings scatter.

The target of this assay is Calcium and integrin-binding protein 1 (Homo sapiens) (UniProt Q99828). Briefly: Primary qHTS for Identification of Calcium Integrin Binding Protein 1 (CIB1) Competitor (AID 1508620).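 Note: GST tagged CIB1 binding a fluorescein labelled alphaIIb integrin peptide tracer; top concentration of the series differs between compounds.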 The following applies: CIB1-GST / FITC-alphaIIb peptide fluorescence polarization; series mostly up to 114 µM. An excerpt: Assay Provider: Ulhas P. Naik, PhD Sidney Kimmel Medical College Thomas Jefferson University, Philadelphia, PA Primary function of platelets is to maintain hemostasis. At the site of vascular injury, platelets adhere to adhesive proteins such as collagen and von Willebrand factor. Adherent platelets are activated and generate soluble platelet agonists such as thrombin, ADP and thromboxane A2. Following exposure of circulating platelets to these agonists, results in platelet shape change, granule secretion and activation of platelet integrin alphaIIb-beta3. Ligand binding to activated integrin alphaIIb-beta3 triggers outside-in signaling, leading to platelet aggregation, stabilization of platelet plug, and clot retraction. Upon atherosclerotic plaque rupture also causes platelet plug formation, which underlies a number of cardiovascular diseases such as myocardial infraction and stroke. A number of anti-platelet drugs such as aspirin, clopidogrel, prasugrel, vorapaxar, and eptifibatide are currently available to prevent the thrombotic complications. However, these anti-platelet agents have several limitations including inherent variability in individual responses, developing resistance, and serious bleeding side effects. For these reasons they are not suitable for long-term protection. Based on the experiences with current anti-platelet drugs, it appears that the most useful therapeutic approach is to intersect the secondary responses such as integrin outside-in signaling or recruitment of platelets by TxA2 and secreted ADP. Compounds, which can largely preserve the primary hemostatic function of platelets but inhibit secondary response will be most desired therapeutic agents for treatment of cardiovascular disease. CIB1 is a calcium integrin binding protein, which specifically interact with the alphaIIb subunit of integrin alphaIIb-beta3. Binding of CIB1 to alphaIIb regulates the outside-in signaling in platelets, which is needed for thrombus stabilization and thrombus growth. […] Therefore, we propose that discovery of a small molecule that can prevent the association of CIB1 and alphaIIb-beta3 will be a potential anti-platelet agent that can block the thrombus formation without undue effect on hemostasis. Reference: [1] Naik MU, Nigam A, Manrai P, et al. CIB1 deficiency results in impaired thrombosis: the potential role of CIB1 in outside-in signaling through integrin alpha IIb beta 3. J Thromb Haemost.
Chain of Calcium and integrin-binding protein 1 (Homo sapiens) (Q99828 whole entry, looked up): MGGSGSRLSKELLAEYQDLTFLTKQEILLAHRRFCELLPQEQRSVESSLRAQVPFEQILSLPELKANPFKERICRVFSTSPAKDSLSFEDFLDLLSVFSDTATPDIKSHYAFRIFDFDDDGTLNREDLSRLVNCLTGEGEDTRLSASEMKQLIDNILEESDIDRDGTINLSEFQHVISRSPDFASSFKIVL
PROTOCOL TABLES SEQUENCE No. (1, 2, 3, etc.); […] (e.g., Cells, Incubation, Reagent, etc.); VALUE and DESCRIPTION. 1; Reagent; 3 uL; Protein or buffer (4/3x) 2; Compound; 46 nL; Control inhibitor / compound library 3; Time; 15 min; Room temperature incubation 4; Reagent; 1 uL; Fluorescent labeled peptide (4x) 5; Time; 1000 rpm; Centrifuge 6; Time; 15 min; Room temperature incubation 7; Detection; Ex 480/ Em 540; ViewLux Fluorescence Read NOTES (numbers refer to sequence above) 1; Protein Mixture: C1B1-GST (final concentrations of 1 uM). […] 3; Room temperature incubation. 4; Fluorescent Labeled Peptide: FITC-aIIb (final concentration of 100 nM). Sequence of alphaIIb peptide: Acetyl-[…]-FITC (purity is 95.83%). 5; Centrifuge 1000 rpm (164 g) for 15 seconds. 6; Room temperature incubation. 7; ViewLux Fluorescent Polization Read: excitation = 480(20) / emission = 540(25) S and P; FITC Dichroic mirror.
Take `CC(=O)Nc1nc2c(Oc3cc(-c4ccc(C(F)(F)F)cc4)ncn3)cccc2s1`: the outcome was inactive. Take `CC1(C)CC[C@]2(C(=O)OC3OC(CO)C(O)C(O)C3O)CC[C@]3(C)C(=CCC4[C@@]5(C)CC[C@H](OC6OC(C(=O)O)C(O)C(O)C6O)C(CO)(CO)C5CC[C@]43C)[C@@H]2C1` (stereo not given in full): the outcome was inactive. The entry for `C=C1[C@@H](C2=CC(=O)OC2)CC[C@@]2(O)[C@@H]1CC1[C@H]2CC[C@@H]2C[C@@H](O[C@H]3O[C@@H](C)[C@@H](O[C@@H]4O[C@H](CO[C@@H]5O[C@H](CO)[C@@H](O)[C@H](O)[C@H]5O)[C@@H](O)[C@H](O)[C@H]4O)[C@H](OC)[C@H]3O)CC[C@]12C` (stereo not given in full) is “inactive”; for `O=C(NC(NC(=S)Nc1ccc(F)c([N+](=O)[O-])c1)C(Cl)(Cl)Cl)C(c1ccccc1)c1ccccc1` (stereo not given) it is “inactive”. The entry for `COC(=O)c1ccccc1NC(=O)c1ccc(F)cc1` is “inactive”; for `O=C(OCC#CCSc1nnc(-c2cccc3ccccc23)o1)c1sc2ccccc2c1Cl` it is “inactive”; for `CCC(=O)Nc1cccc(Oc2nc(Nc3ccc(N4CCN(C)CC4)cc3OC)ncc2Cl)c1` it is “inactive”. The entry for `CCN1CCC[C@@H]1CNC(=O)c1ccc2c(c1)NC(=O)/C(=C/c1ccccc1F)S2` is “inactive”. For the compound `COc1ccc(C(=O)N(CCC(C)C)Cc2nc(C)c(C)n2Cc2ccccc2C)c(OC)c1`, the result was inactive. The entry for `O=C(C1=CCN2c3c(cccc31)OC[C@H]2CN1CCOCC1)c1cccc2ccccc12` is “inactive”. The entry for `CC(CCC1(O)OC2CC3C4CC=C5CC(O[C@@H]6O[C@H](CO)[C@@H](O[C@@H]7O[C@H](CO)[C@@H](O)[C@H](O)[C@H]7O)[C@H](O)[C@H]6O[C@@H]6O[C@@H](C)[C@H](O)[C@@H](O)[C@H]6O)CCC5(C)C4CCC3(C)C2C1C)CO[C@@H]1O[C@H](CO)[C@@H](O)[C@H](O)[C@H]1O` (stereo not given in full) is “inactive”; for `O=C(Nc1ccc(F)cc1)N1CCc2ccccc2C1c1ccc(C(F)(F)F)cc1` (stereo not given) it is “inactive”; for `O=C(O)c1ccc(O)c2ncc(N3CCCN(CCc4cccc5ccccc45)CC3)cc12` it is “inactive”. The entry for `CC1CCC2C(=CCC(O)C2(C)C)C1(C)Cc1c(O)cc(CO)c(C=O)c1O` (stereo not given) is “inactive”. Take `O=C(OCC#CCSc1nnc(-c2cccc3ccccc23)o1)c1sc(Cl)c(Cl)c1Cl`: the result was inactive. The result for `O=C(CC1NCCC[C@H]1O)Cn1cnc2cc(Br)c(Cl)cc2c1=O` (stereo not given in full) reads “inactive”; that for `COc1cc(N2CCN(C)CC2)ccc1Nc1nccc(-c2cn(C)c3cnccc23)n1`, “inactive”. `O=C1CCCC2=C1C1(CCSCC1)N=C(Nc1nc3ccccc3o1)N2`: the outcome was inactive. The entry for `Clc1ccccc1CNCC1CCC(CNCc2ccccc2Cl)CC1` (stereo not given) is “inactive”. As for `C[C@H](NC(=O)C(C)(C)Oc1ccc(C(F)(F)F)cn1)[C@@H](Cc1ccc(Cl)cc1)c1cccc(C#N)c1`, the outcome was inactive. `CC[C@@H](C)[C@H]1C(=O)O[C@H](C(C)C)C(=O)N(C)[C@@H](C(C)C)C(=O)O[C@H](C(C)C)C(=O)N(C)[C@@H](C(C)C)C(=O)O[C@H](CC(C)C)C(=O)N1C`: the result was inactive. For `CCCCCCCCCCCCCCCCOCCCOP(=O)(O)COC(CO)Cn1ccc(N)nc1=O` (stereo not given), the outcome was inactive.

Consider `CCCCc1nc(C)c(CC(=S)N(C)C)c(=O)n1Cc1ccc(-c2ccccc2-c2nn[nH]n2)cc1`, for which the result was inactive. For `O=C(OCC#CCSc1nnc(-c2cccc3ccccc23)o1)c1cccc(C(F)(F)F)c1`, the result was inactive. The entry for `Nc1nc(NCC2CCC(CNS(=O)(=O)c3cccc4ccccc34)CC2)nc2ccccc12` (stereo not given) is “inactive”; for `C=C1C(=O)O[C@@H]2C[C@@]3(C)CCC[C@H](C)C3=C[C@H]12` it is “inactive”; for `C=C1C(=O)O[C@@H]2CC(C)=C([C@@H](C)CCCO)[C@@H](OC(=O)C(C)C)[C@H]12` it is “inactive”. The entry for `COc1ccccc1-c1cc(Nc2cccc(CS(N)(=O)=O)c2)ncn1` is “inactive”; for `COc1ccc(C2(CNC(=O)[C@](C)(Cc3c[nH]c4ccccc34)NC(=O)Nc3ccc([N+](=O)[O-])cc3)CCCCC2)nc1` it is “inactive”; for `COc1ccc(-c2cc(C(O)C3CCCCN3)c3ccccc3n2)cc1` (stereo not given) it is “inactive”. The result for `C/C=C(/COC(=O)/C(C)=C/C)C(=O)OC/C=C/c1ccc(OC)cc1` reads “inactive”; that for `c1ccc(-c2cnc(Nc3ccc(OCCN4CCCC4)cc3)s2)cc1`, “inactive”. Turning to `CC[C@]1(O)C[C@H]2CN(CCC3C(=Nc4ccccc43)[C@@](C(=O)OC)(c3cc4c(cc3OC)N(C)[C@H]3[C@@](O)(C(N)=O)[C@H](O)[C@]5(CC)C=CCN6CC[C@]43[C@@H]65)C2)C1` (stereo not given in full), the result was inactive. On to `CC(C)(C)c1ccc(CNC(=S)NCc2ccc(NS(C)(=O)=O)c(F)c2)cc1`, for which the outcome was inactive. As for `Cc1nnsc1C(=O)Nc1ccc(-n2nc(C(F)(F)F)cc2C(F)(F)F)cc1`, the result was inactive. `CC[C@H]1OC(=O)[C@H](C)[C@@H](O[C@H]2C[C@@](C)(OC)[C@@H](O)[C@H](C)O2)[C@H](C)[C@@H](O[C@@H]2O[C@H](C)C[C@H](N(C)C)[C@H]2O)[C@](C)(O)C[C@@H](C)/C(=N/OCOCCOC)[C@H](C)[C@@H](O)[C@]1(C)O`: the result was inactive. The entry for `COc1c(N2CC3CCCNC3C2)c(F)cc2c(=O)c(C(=O)O)cn(C3CC3)c12` (stereo not given) is “inactive”; for `Nc1ncnc2c1ncn2[C@@H]1O[C@H](CO)C[C@H]1O` it is “inactive”; for `COc1cc(N2CCOCC2)ccc1Nc1ncc(F)c(Nc2ccccc2NS(C)(=O)=O)n1` it is “inactive”. The entry for `COc1ccc(CNC(=O)Nc2ncc([N+](=O)[O-])s2)cc1` is “inactive”.

(Values after PubChem BioAssay (NCATS).)
